Shown are actives, neighbours in structure and some others; about 5.2% of the full set was active somewhere.
SMARCA2 act: increases SMARCA2 function in MMTV reporter cells | MG213 cells, MMTV-luciferase reporter, dexamethasone, overnight | activation, % at 9.1 µM | 1% of 370,000 active; in the data active means activation above about 7.8%;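 further: 0% = vehicle wells and 100% = reference activator wells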
NadD block: blocks S. aureus nicotinate mononucleotide adenylyltransferase | 0.78% of 360,000 active | purified NadD enzyme, colorimetric absorbance read-out | inhibition, % at 20 µM; in the data active means inhibition above about 26%
esBAF inh: SWI/SNF esBAF complex inhibition; mouse ES cells, Bmi1-luciferase knock-in reporter, 24 h; 100% = twice the neutral-well signal; reporter increase, % at 12.5 µM; 2% of 350,000 active; in the data active means activation above about 40%;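 further: 0% = median of the plate's neutral control wells and 100% = double that signal; a rise in the Bmi1 reporter signal indicates esBAF inhibition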
SKN-1 inh: inhibitors of C. elegans SKN-1. C. elegans VP596 Pgst-4::GFP/RFP ratio, acrylamide-induced, 24 h. inhibition, % at 21.8 µM. 0.49% of 360,000 active. AID 624304;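 active means interference check ratio from 0.5 to 1.5 plus GFP to RFP signal ratio inhibition reaching or exceeding a fixed threshold, cut at about 30% in these data, passing the limit was not always enough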
GRIN3A LBD mod: modulates the human NR3A ligand-binding domain. NR3A LBD differential scanning fluorimetry, Tm shift; 0% = protein alone, 100% = glycine-bound protein. Tm shift relative to glycine control, % at 25 µM. 2.5% of 340,000 active;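 active means melting temperature shift of at least 10% of the positive control shift, at one fixed dose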
Vif inh: HIV Vif inhibition; HEK293T cells, Vif self-association by quenched fluorescence, imaging, 24 h; inhibition, % at 7.49 µM; 0.35% of 340,000 active; AID 602346; in the data active means inhibition above about 50%, passing the limit was not always enough
The depositor's hits bear a star; i = inactive; nt = no result given; + = active, no number.

SMILES | SMARCA2 act | NadD block | esBAF inh | SKN-1 inh | GRIN3A LBD mod | Vif inh
Cc1cc(C)nc(Nc2n[nH]c(-c3ccc(C(C)(C)C)cc3)n2)n1 | 1 | 5 | 55* | 4 | -6 | -28
Cc1ccc(NC(=O)CCc2ccccc2)cc1C | 6 | -12 | 52* | -2 | nt | -12
COc1ccc(C(=O)NCCOc2ccccc2Cl)c(OC)c1OC | 3 | 3 | 68* | 14 | -2 | 13
Cc1ccccc1NC(=O)c1cnn(-c2ccccc2)c1C | 3 | -5 | 75* | 19 | 2 | 2
COc1cccc(C(=O)NCC(C)(C)SCc2ccc(F)cc2)c1 | 4 | -8 | -4 | 27 | 10* | -3
O=c1c(C/C=C/c2ccccc2)c(O)ccn1CCc1c[nH]c2ccccc12 | -4 | 2 | -8 | -8 | 10 | 5
CCOC(=O)C1=C(CC)Nc2ccccc2N=C1NC(=O)c1cc(S(=O)(=O)N(C)C)ccc1Cl | 0 | -1 | -7 | -12 | 17* | 19
Cc1cccc(NC(=O)Cc2noc3ccccc23)c1C | -2 | 0 | nt | -17 | -5 | -5
COc1cccc(-c2cc(C(=O)NCC3CCCO3)on2)c1 (stereo unspecified) | 1 | -2 | 56* | -7 | 3 | -1
NS(=O)(=O)c1cccc(NC(=O)Nc2ccc(Cl)cc2)c1 | 0 | 2 | nt | 10 | 36* | 2
CC(C)NC(=O)N1[C@H](CO)[C@@H]2c3ccccc3N(C(=O)C3CCCCC3)C[C@@H]21 | nt | nt | 1 | nt | nt | nt
O=C(c1ccccc1)c1c[nH]c2ccccc12 | 0 | -4 | 25 | 28 | -5 | -5
Oc1c(Cl)cc(Cl)cc1CNc1nc2ccccc2[nH]1 | 0 | -6 | 1 | -2 | 10* | 4
Cc1noc(C)c1NC(=O)N(C)C[C@@H]1Oc2c(NC(=O)c3ccc(-c4nccs4)cc3)cccc2C(=O)N([C@@H](C)CO)C[C@@H]1C | nt | nt | -2 | nt | nt | nt
N#C/C(=C\c1ccc(-c2ccccc2)o1)C(=O)Nn1cnnc1 | -1 | 0 | nt | 51* | -1 | 2
COc1ccccc1-c1nc(-c2ccc(C)nc2OC)no1 | 4 | -4 | 69* | -9 | -2 | -9
CCCNC(=S)Nc1ccc(Br)cc1 | 1 | -3 | -19 | 15 | -3 | -10
CCN1CC=C2C(C1)C(c1ccc(Cl)s1)C(C#N)=C(N)C2(C#N)C#N (stereo unspecified) | 1 | 1 | -5 | -16 | -6 | 87*
COc1ccc2nc(N/C(N)=N/C(=S)Nc3c(C)cccc3C)nc(C)c2c1 | 8 | 9 | nt | 11 | 24* | -7
CCOC(=O)c1ccc(NC(=O)Nc2ccc3c(c2)OCCO3)cc1 | -4 | -6 | 11 | 10 | 14* | -6
Cc1nc2cc(NC(=O)N3CCC(c4ccccc4)C3)ccc2n1C (stereo unspecified) | 3 | 2 | 54* | 8 | -1 | -2
CCOc1c(OC(C)=O)ccc(/C=C2\N=C(SCC)SC2=O)c1[N+](=O)[O-] | 1 | 5 | 2 | -9 | 14* | -1
COc1ccc(C(=O)N2CCCC(Nc3ccc(F)cc3)C2)cc1F (stereo unspecified) | -2 | 1 | 1 | 8 | 2 | 7
COC(=O)c1ccc(OCCOc2ccccc2)cc1 | 7 | -11 | 46* | -8 | 2 | 4
C[C@@H]1CN([C@H](C)CO)C(=O)c2cc(-c3ccc(C(=O)N(C)C)cc3)cnc2O[C@@H]1CN(C)C | nt | nt | 4 | nt | nt | nt
SMILES | SMARCA2 act | NadD block | esBAF inh | SKN-1 inh | GRIN3A LBD mod | Vif inh
COc1ccc(S(=O)(=O)N(C)C[C@H]2OCCCC[C@@H](C)Oc3ccc(NC(=O)Nc4ccc(C(F)(F)F)cc4)cc3C(=O)N([C@@H](C)CO)C[C@H]2C)cc1 | nt | nt | -5 | nt | nt | nt
CCN(c1ccccc1)S(=O)(=O)c1cc(C(=O)Nc2ccc(F)c(F)c2)ccc1F | -7 | -12 | nt | 10 | 10* | -1
Cc1cccn2cc(-c3ccc(Cl)cc3)nc12 | 0 | -4 | nt | 34 | -364 | -8
C[C@@H](NC(=O)C[C@H]1C=C[C@H](NC(=O)C2CCOCC2)[C@@H](CO)O1)c1ccccc1 | nt | nt | -6 | nt | nt | nt
CC(C)NC(=O)Nc1ccc2c(c1)C(=O)N([C@@H](C)CO)C[C@@H](C)[C@H](CN(C)S(=O)(=O)c1cn(C)cn1)OCCCC[C@@H](C)O2 | nt | nt | 1 | nt | nt | nt
CC(=O)N(c1nnc(-c2cccc(C)c2)s1)C1CCCC1 | 0 | -14 | 52* | -4 | 0 | -2
Cc1c(OCc2ccccc2)c(=O)ccn1Cc1ccccc1 | 4 | 4 | 56* | 1 | -4 | 1
Cc1ccc(NC(=O)C2COc3ccccc3O2)c(C)c1 (stereo unspecified) | 4 | -1 | 45* | 15 | 3 | -4
C[C@@H]1CN([C@@H](C)CO)C(=O)c2cc(-c3ccccc3)cnc2O[C@@H]1CN(C)Cc1ccc(C(=O)O)cc1 | nt | nt | 1 | nt | nt | nt
CCC(=O)Nc1ccc2c(c1)OC[C@H](C)N(Cc1nccs1)C[C@@H](C)[C@@H](OC)CN(C)C2=O | nt | nt | 0 | nt | nt | nt
Clc1ccc(-c2nnc(SCc3nc4ccccc4[nH]3)o2)c(Cl)c1 | 1 | 0 | 7 | -6 | -1 | -18
NC(=O)N/N=C/c1sc(N2CCCCC2)nc1-c1cccs1 | 6 | 2 | 24 | 3 | -1 | -14
CCc1ccc(-c2cc(C(=O)N3N=C(C(F)F)CC3(O)C(F)F)c3ccccc3n2)cc1 (stereo unspecified) | 2 | 9 | 14 | 13 | 22* | 1
Cc1cc(C)nc(SCC(=O)c2ccc(O)c(O)c2)n1 | 1 | 0 | 6 | -1 | 2 | nt
O=[N+]([O-])c1cc(-c2ccn[nH]2)ccc1Cl | 0 | -4 | nt | 22 | 15* | 3
CCc1noc(C)c1C(=O)NNC(=O)c1ccc(Br)cc1 | -3 | -4 | -1 | 4 | 1 | 10
CN1[C@@H]2c3ccc(-c4cccnc4)c(=O)n3C[C@@H]2[C@@H](CO)[C@@H]1C(=O)NCC1CCCCC1 | nt | nt | -3 | nt | nt | nt
COCCNC(=O)C[C@@H]1CC[C@H](NS(=O)(=O)c2ccc(C)cc2)[C@H](CO)O1 | nt | nt | 3 | nt | nt | nt
O=C(Nc1scc(-c2ccccc2)c1C(=O)O)c1ccc(F)cc1 | 2 | -2 | 22 | 14 | -10 | -12
N#CC(C(=S)Nc1ccccc1)c1nc2ccccc2[nH]1 (stereo unspecified) | 0 | 4 | -4 | 13 | 31* | -3
C[C@@H]1CCCCO[C@@H](CN(C)S(C)(=O)=O)[C@H](C)CN([C@H](C)CO)C(=O)c2cc(NS(=O)(=O)c3ccccc3)ccc2O1 | nt | nt | -1 | nt | nt | nt
Cc1ccccc1-c1nnc(-c2ccccc2C)o1 | 1 | -3 | nt | 46* | 0 | 3
